SMILES strings stand for the structures. Inconclusive results are not listed. Entries that show only a call come without a potency. Calls of active or inactive are those of the source. Calls follow the shape of the dose curve; as a rule, active = well fitted cell-killing curve with a large enough effect; inconclusive = small, poorly fitted or top-dose-only effect; inactive = no such curve, though single readings can be large or run the other way. Numbered stars: 1 amine (or outer) side, 2 acyl side, 3 side chain; on linkers, the order of the positions; unused ones are H or OH. Bridge positions count the residues as written; N and C are the ends. Square brackets hold non-standard residues; d marks the D form. Peptide text beside a SMILES is read from it. I, II: the chains in the order shown. Actinocin(9to1) = Cc1c2oc3c(C)ccc(C(=O)[*:1])c3nc-2c(C(=O)[*:2])c(N)c1=O; NMeV = CN[C@H](C(=O)O)C(C)C; Sar = CNCC(=O)O
Potency is read from the fitted curve at half-maximal effect.

The assay can be described thus: qHTS of pediatric cancer cell lines to identify multiple opportunities for drug repurposing: Confirmatory screen for U-2 OS cells (AID 1347122). Also: nearly all actives have a fitted effect of over 65% in size. As to conditions: U-2 OS osteosarcoma cell viability; series mostly up to 45.9 µM. From the text: Drug repurposing or repositioning has been offered as a strategy for drug development in oncology programs. This approach has special potential for childhood cancers and other rare or orphan diseases, where the expected return on new drug development has been a disincentive to pharmaceuticals.
In this project we exploit the poly-pharmacology of drugs to discover new indications via phenotypic screening of a panel of 19 well-characterized cell lines derived from solid tumors seen in children and adolescents. The goal is to identify approved drugs with previously unrecognized anticancer properties that has the potential to reveal new mechanisms and biological processes involved in carcinogenesis or drug resistance. We employed a titration-based paradigm (quantitative high-throughput screening or qHTS), where all compounds were tested at multiple concentrations for their effect on cell viability. Concentration-response curves (CRCs) were derived directly from the primary screen, and both potency and efficacy values were used to identify compounds with robust bioactivity profiles. We screened the NIH Chemical Genomics Center (NCGC) Pharmaceutical Collection (NPC) and Mechanism Interrogation Plate (MIPE) small molecule collections of approved and investigational compounds against these cell lines; and measured metabolically active cells after 48 hours of compound treatment as a proxy for cell viability.
Assay Submitter: Nathalia J. Martinez, National Center for Advancing Translational Sciences, National Institutes of Health, Rockville, MD, USA; email: natalia.martinez@nih.gov
[1] Shen, M et al. Quantitative high-throughput phenotypic screening of pediatric cancer cell lines identifies multiple opportunities for drug repurposing. Oncotarget 2017 Dec 19;9(4):4758-4772. PMID 29435139.
The cells were obtained from University of North Carolina (UNC), Pediatric Preclinical Testing Program (PPT), and Coriell Institute (CI).
qHTS cell viability assay:
Cells were assayed in growth media at a density of 500-1,000 cells/well. Five microliters of cells were dispensed into 1,536-well, white, solid-bottom, TC-treated plates (Greiner Bio One) using a multidrop dispenser and incubated at 37 degrees C, 5% CO2, under a humidified atmosphere for 5 hours. Twenty-three nanoliters of compounds and controls (neutral control DMSO or positive control bortezomib at final concentration of 2.3 µM) were subsequently transferred by Kalypsys pintool. For primary screens, the MIPE collection was tested at 11-point dilutions (final concentrations range from 0.78 nM to 46 µM) and the NPC collection at 8-point dilutions (final concentrations range from 0.59 nM to 46 µM). Compounds tested in follow-up screens were assayed at 11-point dilutions. Cells were incubated for 48 hours, followed by addition of 3 µL of CellTiter-Glo (Promega). After a 15 min incubation at room temperature, samples were analyzed for luminescence intensity using a ViewLux High-throughput CCD imager equipped with clear filters.
In general terms: qHTS replaces the single test concentration by a dilution series.
Consider `C[C@@H]1C[C@H]2[C@@H]3C[C@H](F)C4=CC(=O)C(Cl)=C[C@]4(C)[C@@]3(F)[C@@H](O)C[C@]2(C)[C@@]1(O)C(=O)CO`, for which the Potency entry was “inactive”.
Under `Oc1ccc(O)cc1` stands “inactive”; under `CC(=O)OCC(=O)[C@@]12OC(C)(C)O[C@@H]1C[C@H]1[C@@H]3C[C@H](F)C4=CC(=O)C=C[C@]4(C)[C@@]3(F)[C@@H](O)C[C@@]12C`, “inactive”.
Take `O=C(CCCN1CCC(O)(c2ccc(Br)cc2)CC1)c1ccc(F)cc1`: the Potency entry was “inactive”.
Regarding `C[C@]12CCC(=O)C=C1CC[C@H]1[C@@H]3CC[C@](O)(C(=O)CO)[C@@]3(C)C[C@H](O)[C@@]12F`, the Potency entry is “inactive”.
As for `CN(C)/N=N/c1nc[nH]c1C(N)=O`, the entry is “inactive”; as for `C[C@]12C=CC(=O)C=C1[C@@H](F)C[C@@H]1[C@@H]2[C@@H](O)C[C@@]2(C)[C@H]1CC[C@]2(O)C(=O)CO`, “inactive”; as for `COc1c(C)c2c(c(O)c1C/C=C(\C)CCC(=O)O)C(=O)OC2`, 1.85 µM (active).
Turning to `CC(=O)[C@H]1CC[C@H]2[C@@H]3C[C@H](C)C4=CC(=O)CC[C@]4(C)[C@H]3[C@@H](O)C[C@]12C`, the Potency was 0.329 µM (active).
Consider `CCOc1ccc2nc3cc(N)ccc3c(N)c2c1`, for which the Potency was 0.585 µM (active).
On to `CC(=O)OCC(=O)[C@@]1(OC(C)=O)[C@@H](C)C[C@H]2[C@@H]3C[C@H](F)C4=CC(=O)C=C[C@]4(C)[C@@]3(F)[C@@H](O)C[C@@]21C`, for which the Potency result is “inactive”.
As for `CCC(C(=O)OCCN(CC)CC)c1ccccc1` (configuration not stated), the entry is “inactive”.
On to `CC(=O)Oc1ccc(C(c2ccc(OC(C)=O)cc2)c2ccccn2)cc1`, for which the Potency result was “inactive”.
As for `C[C@H]1C[C@H]2[C@@H]3CCC4=CC(=O)C=C[C@]4(C)[C@@]3(Cl)[C@@H](O)C[C@]2(C)[C@@]1(O)C(=O)CO`, the entry is “inactive”; as for `CC(=O)OCC(=O)[C@@]12N=C(C)O[C@@H]1C[C@H]1[C@@H]3CCC4=CC(=O)C=C[C@]4(C)[C@H]3[C@@H](O)C[C@@]12C`, “inactive”; as for `NC(CO)(CO)CO`, “inactive”.
On to `CCCCC(CC)CN=C(N)NC(N)=NCCCCCCN=C(N)NC(N)=NCC(CC)CCCC` (configuration not stated), for which the Potency was 4.65 µM (active).
Consider `C[C@]12C=CC(=O)C=C1CC[C@@H]1[C@@H]2[C@@H](O)C[C@@]2(C)[C@H]1CC[C@]2(O)C(=O)CO`, for which the Potency entry is “inactive”.
For the compound `CC(=O)OCC(=O)[C@@]1(O)[C@H](C)C[C@H]2[C@@H]3CCC4=CC(=O)C=C[C@]4(C)[C@@]3(F)[C@@H](O)C[C@@]21C`, the Potency was 20.8 µM (active).
Take `CC(C)(C(=O)c1cccnc1)c1cccnc1`: the Potency entry is “inactive”.
Take `CCCC(=O)O[C@]1(C(=O)CO)CC[C@H]2[C@@H]3CCC4=CC(=O)CC[C@]4(C)[C@H]3[C@@H](O)C[C@@]21C`: the Potency result was “inactive”.
Regarding `CC1(C)O[C@@H]2C[C@H]3[C@@H]4C[C@H](F)C5=CC(=O)CC[C@]5(C)[C@H]4[C@@H](O)C[C@]3(C)[C@]2(C(=O)CO)O1`, the Potency result was “inactive”.
Under `Cc1c2oc3c(C)ccc(C(=O)N[C@@H]4C(=O)N[C@H](C(C)C)C(=O)N5CCC[C@H]5C(=O)N(C)CC(=O)N(C)[C@@H](C(C)C)C(=O)O[C@@H]4C)c3nc-2c(C(=O)N[C@@H]2C(=O)N[C@H](C(C)C)C(=O)N3CCC[C@H]3C(=O)N(C)CC(=O)N(C)[C@@H](C(C)C)C(=O)O[C@@H]2C)c(N)c1=O` (I: T[dV]P[Sar][NMeV] / II: T[dV]P[Sar][NMeV]; ester I:1-I:C, II:1-II:C; linker I:N-II:N via Actinocin(9to1)) stands 0.369 µM (active).
Under `NC(=O)CC[C@@H]1NC(=O)[C@H](Cc2ccccc2)NC(=O)[C@H](Cc2ccc(O)cc2)NC(=O)CCSSC[C@@H](C(=O)N2CCC[C@H]2C(=O)N[C@@H](CCCN=C(N)N)C(=O)NCC(N)=O)NC(=O)[C@H](CC(N)=O)NC1=O` stands “inactive”; under `C[C@@H]1C[C@H]2[C@@H]3CCC4=CC(=O)C=C[C@]4(C)[C@@]3(F)[C@@H](O)C[C@]2(C)[C@H]1C(=O)CO`, “inactive”.
Turning to `C[C@@H]1CN(CCCn2c3ccccc3c3ccccc32)C[C@H](C)N1`, the Potency result was “inactive”.
Under `COCc1c(C(C)C)nc(C(C)C)c(/C=C/[C@@H](O)C[C@@H](O)CC(=O)O)c1-c1ccc(F)cc1` stands 0.261 µM (active); under `CCCCCCC[N+](CC)(CC)CCCCc1ccc(Cl)cc1`, “inactive”; under `CC(=O)OCC(=O)[C@@]1(O)CC[C@H]2[C@@H]3CCC4=CC(=O)C=C[C@]4(C)[C@H]3[C@@H](O)C[C@@]21C`, “inactive”.
Under `CC1(C)O[C@@H]2C[C@H]3[C@@H]4CCC5=CC(=O)CC[C@]5(C)[C@@]4(F)[C@@H](O)C[C@]3(C)[C@]2(C(=O)CCl)O1` stands “inactive”.
With `C[n+]1c2cc(N)ccc2cc2ccc(N)cc21` (tested in a mixture with another compound), the Potency is 16.5 µM (active).
As for `CN(C)C(=S)SC(=S)N(C)C`, the entry is “inactive”.

Values taken from PubChem BioAssay (NCATS).
